The results in this text go back to PubChem BioAssay (EPA / NIEHS).

Active and inactive are the calls of the source. Rule for the calls: active = hit-call score of the fitted dose curve at least 0.9, where 1 is the maximum; inactive = score below 0.9.

The nature of the assay: CCTE_Shafer_MEA_acute_synchrony_index: CCTE's Neural Acute Assay for Synchrony, Shafer Lab (AID 2284027).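 Note: fitted for loss of signal so actives lower synchrony relative to DMSO.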 The method, then: CCTE_Shafer_MEA_acute assay is conducted using Axion Biosystems 48 well microelectrode array (MEA) plates and Maestro recording system. Each well of the MEA plate contains a grid of 16 microelectrodes embedded in the culture surface. Electrically active cells, such as neurons, can be cultured over the electrodes, and electrical activity in these cells can be recorded extracellularly. The spontaneous firing of neurons is captured from each electrode on a microsecond timescale providing both temporally and spatially precise data. […] The CCTE_Shafer_MEA_acute assay uses primary cultures of rat cortical neurons. As these cultures mature over time, neural networks develop functional activity and form cohesive networks in which electrical activity can be highly coordinated. Baseline 40-minute recordings are made on days post-plating 13 or 15, followed by a secondary 40-minute recording after chemical exposure.CCTE_Shafer_MEA_acute_synchrony_index is a component of the CCTE_Shafer_MEA_acute assay. It measures the synchrony of the neural network as a unitless measure between 0 (low synchrony) to 1 (high synchrony) during a recording in a microelectrode array (MEA) using Axion Biosystems Maestro 768 channel amplifier with the AxIS adaptive spike detector. The recordings before and after chemical treatment are used to calculate a percent change in the synchrony index in each well.Data from the assay component CCTE_Shafer_MEA_acute_synchrony_index was analyzed into 1 assay endpoint. This assay endpoint, CCTE_Shafer_MEA_acute_synchrony_index, was analyzed in the negative analysis fitting direction relative to DMSO as the negative control and baseline of activity. Using a type of functional reporter, gain or loss-of-signal activity can be used to understand electrical activity.
Spontaneous activity in the cortical cultures was recorded using an Axion Biosystems Maestro 768 channel amplifier and Axion Integrated Studios (AxIS) v1.8 (or later) software. The amplifier recorded from all channels simultaneously (gain = 1200 x; sampling rate = 12.5 kHz/channel): raw signals were filtered with a Butterworth band-pass filter (300-5000 Hz), which filters out slower local field potentials leaving only fast potentials, i.e., "spikes", arising from extracellular currents associated with action potentials (Pine 2006; Wheeler and Nam 2011). On-line spike detection of filtered signals was conducted with the AxIS adaptive spike detector, using a threshold of 8x the root mean squared (rms) noise on each channel. Any electrodes with rms noise levels greater than 5 uV were grounded (e.g., no data were recorded). Once grounded, an electrode was grounded for the duration of the experiment. All recordings were conducted at 37 C. Wells were deemed usable if on the day of the exposure >/= 10 electrodes were active (defined as >/= 5 spikes/min). On DIV 13 or 15, a minimum of three wells from one cortical culture preparation were treated with each compound (0.03-40 uM). Prior to recording baseline activity, each mwMEA plate was placed in the Maestro at 37 C and allowed to sit for 20 min while firing rates stabilized. Baseline activity (40 min) was recorded before the addition of each compound. An additional 40 min of spontaneous activity was recorded in the presence of each compound. Changes in network parameters relative to baseline were assessed following compound treatment.
Take `C=CC(C)(O)CCC=C(C)C` (stereo not given): the call was inactive.
Regarding `CN(C)C(=S)SC(=S)N(C)C`, the call was inactive.
Still for that read-out and setting: as for `COCCc1ccc(OCC(O)CNC(C)C)cc1` (stereo not given), the entry is “inactive”; as for `CCOC(=O)C(C#N)=C(c1ccccc1)c1ccccc1`, “inactive”.
In the case of `O=C(Nc1ccc2c(O)c(N=Nc3ccc(N=Nc4ccc(S(=O)(=O)O)cc4)cc3)c(S(=O)(=O)O)cc2c1)c1ccccc1`, the AC50 was 15 µM (active).
As for `CCCCCCC(CO)CCCC` (stereo not given), the AC50 was 4.68 µM (active).
For the molecule `CC(CN=Cc1ccccc1O)N=Cc1ccccc1O` (stereo not given), the call was inactive.
In the case of `CC1(C)CCC[C@]2(C)[C@H]3CCO[C@]3(C)CC[C@@H]12`, the result was inactive.
Same read-out and setting: as for `O=CN1CCOCC1`, the entry is “inactive”.
In the case of `Oc1c(Cl)cc(Cl)c(Cl)c1Cc1c(O)c(Cl)cc(Cl)c1Cl`, the AC50 is 0.203 µM (active).
